Screens as filed in PubChem BioAssay.
Sampled rows, rich in hits. Any-hit rate of the full collection: about 1.5%.
PrPC TRFRET: inhibitors of human cell surface prion protein PrPC; P04156; TR-FRET read-out; inhibition, % at 13.8 µM; 370,000 compounds, 0.43% hits; AID 720596; in the data active = inhibition above about 24%
VHR inh abs: inhibitors of human VHR1 phosphatase (DUSP3) | P51452 | recombinant VHR phosphatase, pNPP absorbance | inhibition, % at 13.3 µM | 290,000 compounds, 0.52% hits; in the data active = inhibition above about 50%
Target sequence (P51452 whole entry, looked up): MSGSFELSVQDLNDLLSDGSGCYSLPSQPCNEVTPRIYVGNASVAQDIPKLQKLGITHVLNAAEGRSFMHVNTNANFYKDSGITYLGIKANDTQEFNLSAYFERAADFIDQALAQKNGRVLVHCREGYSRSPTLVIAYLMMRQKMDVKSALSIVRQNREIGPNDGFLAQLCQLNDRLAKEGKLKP
BH1578 lux ind: quorum light induction in luxS cqsA deficient V. cholerae; 350,000 compounds, 0.16% hits; activation, % at 18.7 µM; V. cholerae BH1578 lux reporter, luminescence, 6 h; in the data active = activation mostly above about 9.7%, no sharp cut-off
TcdB inh: TcdB glycohydrolase inhibition; TcdB glycohydrolase enzymatic assay, plate reader; inhibition, % at 9.99 µM; P18177; AID 652162; 350,000 compounds, 0.24% hits; in the data active = inhibition above about 10%
SSB-PriA inh: inhibitors of Klebsiella pneumoniae PriA binding to SSB C-terminal tail | AlphaScreen SSBct-PriA binding, biotinylated peptide | inhibition, % at 33 µM | 430,000 compounds, 0.6% hits; in the data active = inhibition mostly above about 37%, no sharp cut-off; inactive = mostly below about 20%
CCHF vOTU inh-1: blocks the CCHF virus ovarian tumor domain protease; CCHFV vOTU protease, Pep-AMC fluorescence; inhibition, % at 11.5 µM; 370,000 compounds, 0.55% hits; AID 651958
CCHF vOTU inh-2: confirmation of CCHF virus vOTU protease inhibitors; shares compounds with CCHF vOTU inh-1; 1,900 compounds, 17% hits; Recombinant CCHFV vOTU, Pep-AMC fluorescence; inhibition, % at 11.5 µM
Hits are given with their value; ! = not confirmed by another sample. Rule as the data show it, unless noted: active = inhibition above about 30%; inactive = the rest.

CS(=O)(=O)c1ccc2nc(NC(=O)c3ccccc3)sc2c1 was read as PrPC TRFRET inactive, VHR inh abs inactive, BH1578 lux ind inactive, TcdB inh inactive, SSB-PriA inh inactive and CCHF vOTU inh-1 inactive.
For O=C(Cc1ccccc1)Nc1ccc(NC(=O)c2ccccc2)nc1 the results were PrPC TRFRET inactive, VHR inh abs inactive, BH1578 lux ind inactive, TcdB inh inactive, SSB-PriA inh inactive, CCHF vOTU inh-1 33 and CCHF vOTU inh-2 inactive.
Screening Cc1ccc(S(=O)(=O)NC2=C(N3CCN(c4ccccc4F)CC3)C(=O)c3ccccc3C2=O)cc1 returned PrPC TRFRET inactive, VHR inh abs inactive, BH1578 lux ind inactive, TcdB inh inactive, SSB-PriA inh inactive, CCHF vOTU inh-1 53.1! and CCHF vOTU inh-2 inactive.
`Cc1cc(C(=O)Nc2nc(C(=O)Nc3nnc(C)s3)co2)no1` gave SSB-PriA inh inactive.
Cc1[nH]n(-c2ccccc2)c(=O)c1C(c1cccc([N+](=O)[O-])c1)c1c(C)[nH]n(-c2ccccc2)c1=O was read as PrPC TRFRET inactive, VHR inh abs inactive, BH1578 lux ind inactive, TcdB inh inactive, SSB-PriA inh inactive, CCHF vOTU inh-1 41 and CCHF vOTU inh-2 inactive.
Screening O=C(Nc1nnc(-c2ccc(Cl)s2)o1)C1CC(=O)N(c2ccccc2)C1 (centres undefined) returned SSB-PriA inh inactive.
`COc1cc(/C=C/c2ccc3c(Br)cc(Br)c(O)c3n2)ccc1O` gave PrPC TRFRET inactive, VHR inh abs inactive, BH1578 lux ind inactive, TcdB inh inactive, SSB-PriA inh inactive, CCHF vOTU inh-1 35 and CCHF vOTU inh-2 inactive.
CC1=C(C(=O)N(C)C)CC(CC(=O)NCc2cccc3ccccc23)C(=O)N1Cc1ccc(C(C)(C)C)cc1 (centres undefined) was read as PrPC TRFRET inactive, TcdB inh inactive and CCHF vOTU inh-1 inactive.
`O=c1[nH]c2c(s1)C(c1ccco1)C1C3CCC(C3)C1S2` (centres undefined) gave PrPC TRFRET inactive, VHR inh abs inactive, BH1578 lux ind inactive, SSB-PriA inh inactive, CCHF vOTU inh-1 32.5 and CCHF vOTU inh-2 inactive.
Cc1ccc([C@@H]2CC=C(C(=O)O)[C@H](c3ccc(Cl)cc3)N2S(=O)(=O)c2ccccc2C)cc1 was read as PrPC TRFRET inactive, BH1578 lux ind inactive, TcdB inh inactive, SSB-PriA inh inactive, CCHF vOTU inh-1 33.3 and CCHF vOTU inh-2 inactive.
Screening NC(=O)c1ccccc1NC(=O)c1ccc(=O)n(Cc2cccc(F)c2)c1 returned SSB-PriA inh inactive.
For CC1(C)Nc2cccc3cccc(c23)N1 the results were PrPC TRFRET inactive, BH1578 lux ind inactive, TcdB inh inactive, SSB-PriA inh inactive, CCHF vOTU inh-1 33 and CCHF vOTU inh-2 inactive.
For CC(=O)c1ccc(N2CCN(C(=O)c3ccc(OCc4c(C)noc4C)cc3)CC2)cc1 the results were PrPC TRFRET inactive, VHR inh abs inactive, BH1578 lux ind inactive, SSB-PriA inh inactive, CCHF vOTU inh-1 34 and CCHF vOTU inh-2 inactive.
Screening Cc1cc2cc(CN(Cc3ccco3)C(=S)NCC3CCCO3)c(=O)[nH]c2cc1C (centres undefined) returned PrPC TRFRET inactive, VHR inh abs inactive, BH1578 lux ind inactive, SSB-PriA inh inactive, CCHF vOTU inh-1 31 and CCHF vOTU inh-2 inactive.
`Cc1nn(C)c(C(=O)N/N=C/c2ccccc2)c1[N+](=O)[O-]` gave PrPC TRFRET inactive, VHR inh abs inactive, BH1578 lux ind inactive, CCHF vOTU inh-1 31 and CCHF vOTU inh-2 inactive.
For S=C(Nc1ccc(Cl)cc1)Nc1cccc2cnccc12 the results were PrPC TRFRET inactive, VHR inh abs inactive, BH1578 lux ind inactive, TcdB inh inactive, SSB-PriA inh inactive, CCHF vOTU inh-1 58 and CCHF vOTU inh-2 89.
Cc1nc2ccc3nc(NC(=O)CCS(=O)(=O)Cc4ccccc4)sc3c2s1 was read as SSB-PriA inh inactive.
Screening CC(C)CCn1c(=O)c2ccccc2n2c(=O)n(CC#N)nc12 returned SSB-PriA inh inactive.
Screening O=C(CC1CSc2nc3c(c(=O)n21)CCCC3)N1CCOCC1 (centres undefined) returned SSB-PriA inh inactive.
For Cc1ccc([C@@H]2CC=C(C(=O)O)[C@H](c3ccc(Br)cc3)N2S(=O)(=O)c2ccccc2C)cc1 the results were PrPC TRFRET inactive, BH1578 lux ind inactive, TcdB inh inactive, SSB-PriA inh inactive, CCHF vOTU inh-1 38.6 and CCHF vOTU inh-2 inactive.
`Cc1cnc(C=NNC(N)=S)c2cccc(N)c12` gave PrPC TRFRET inactive, BH1578 lux ind inactive, TcdB inh inactive, SSB-PriA inh inactive, CCHF vOTU inh-1 45 and CCHF vOTU inh-2 73.
Screening CN(C)C1CCN(CC(F)(F)F)C1=O (centres undefined) returned SSB-PriA inh inactive.
